Data from PubChem BioAssay AID1345085 (National Center for Advancing Translational Sciences (NCATS), 2018).
Records with an inconclusive call do not appear. Calls of active or inactive are those of the source. Calls follow the shape of the dose curve; as a rule, active = well fitted cell-killing curve with a large enough effect; inconclusive = small, poorly fitted or top-dose-only effect, or effect the other way; inactive = no such curve, though single readings can be large or run the other way.

Each molecule was assayed on JEG-3 (assay: Confirmatory qHTS for gynecologic anti-cancer compounds from libraries of approved drugs and bioactive compounds). Details: gynecologic cancer cell panel viability, ATPlite luminescence, 48 h; series mostly up to 57.6 µM; activity change, negative = viability loss: at the top concentration.
Summary of the method: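 ATPlite luminescence read-out of cell viability; IC50 from 11-point 1:3 titrations, 57.5 uM to 0.977 nM, 48 h compound exposure at 37 C, 5% CO2. Cells seeded at 1,000/well 16 h before dosing.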
% is scaled to controls: 0 for no effect and ±100 for the full control effect; potency is read from the fitted curve at half-maximal effect.
Also: nearly all actives have a fitted effect of over 55% in size.

Q: With `Nc1nccc(Oc2ccc(NC(=O)c3c[nH]cc(-c4ccc(F)cc4)c3=O)cc2F)c1Cl` as the molecule, how does the Potency read?
A: Its Potency is 4.32 µM (active).

Q: Which Potency does the source give for `Cc1ccc(C(=O)Nc2ccc(CN3CCN(C)CC3)c(C(F)(F)F)c2)cc1C#Cc1cnc2cccnn12` here?
A: Its Potency is 27.3 µM (active).

Q: With `FC(F)(F)c1ccc(/C=C/c2nc(COc3ccc(CCCCn4ccnn4)cc3)co2)cc1` as the molecule, how does the Potency read?
A: Its Potency is 0.0172 µM (active).

Q: How did the “activity change, negative = viability loss” value turn out when `O=c1[nH]c(=O)n([C@H]2C[C@H](O)[C@@H](CO)O2)cc1Br` was run?
A: The value was -13.3% (inactive).

Q: `O=C(c1ccc(F)c(F)c1Nc1ccc(I)cc1F)N1CC(O)([C@@H]2CCCCN2)C1` was tested. Which Potency did it give?
A: The Potency was 24.3 µM (active).

Q: `Cc1cnc(Nc2cccc(CN3CCOCC3)c2)nc1Nc1cccc(S(=O)(=O)NC(C)(C)C)c1` was tested. Which Potency did it give?
A: The Potency was 17.2 µM (active).

Q: Which Potency does the source give for `CCN1CCN(Cc2ccc(Nc3ncc(F)c(-c4cc(F)c5nc(C)n(C(C)C)c5c4)n3)nc2)CC1` here?
A: Its Potency is 9.68 µM (active).

Q: For `CN(C[C@@H]1COCCO1)S(=O)(=O)Nc1ccc2ccc3ncc(-c4cnn(C)c4)cc3c(=O)c2c1`, which “activity change, negative = viability loss” value is on record?
A: Its value is 4.4% (inactive).

Q: Which Potency does the source give for `Cc1cnc(Nc2ccc(OCCN3CCCC3)cc2)nc1Nc1cccc(S(=O)(=O)NC(C)(C)C)c1` here?
A: The Potency was 24.3 µM (active).

Q: With `CCOc1cc2ncc(C#N)c(Nc3ccc(F)c(Cl)c3)c2cc1NC(=O)/C=C/CN(C)C` as the molecule, how does the Potency read?
A: Its Potency is 30.6 µM (active).

Q: Which Potency does the source give for `NC(=O)Nc1cc(-c2cccc(F)c2)sc1C(=O)NC1CCCNC1` (stereo unspecified) here?
A: The Potency was 1.22 µM (active).

Q: Which Potency does the source give for `CN(C)C/C=C/C(=O)Nc1cc2c(Nc3ccc(F)c(Cl)c3)ncnc2cc1OC1CCOC1` (stereo unspecified) here?
A: Its Potency is 19.3 µM (active).

Q: With `CC[C@]1(O)C[C@H]2CN(CCc3c([nH]c4ccccc34)[C@@](C(=O)OC)(c3cc4c(cc3OC)N(C=O)[C@H]3[C@@](O)(C(=O)OC)[C@H](OC(C)=O)[C@]5(CC)C=CCN6CC[C@]43[C@@H]65)C2)C1` as the molecule, how does the Potency read?
A: Its Potency is 0.193 µM (active).

Q: Which “activity change, negative = viability loss” value does the source give for `CCCCN(CCCC)CC(O)c1cc(Cl)cc2c1-c1ccc(Cl)cc1/C2=C/c1ccc(Cl)cc1` (stereo unspecified) here?
A: The value was 10.7% (inactive).

Q: With `COCCOc1ccc2c(c1)ncn2-c1ccc2cccc(N3CCC(N)CC3)c2n1` as the molecule, how does the Potency read?
A: Its Potency is 10.9 µM (active).

Q: With `CC(Oc1cc(-n2cnc3ccc(CN4CCN(C)CC4)cc32)sc1C(N)=O)c1ccccc1C(F)(F)F` (stereo unspecified) as the molecule, how does the Potency read?
A: The Potency was 1.93 µM (active).
